Test [1] can be described thus: reducers of endogenous Her2 protein level, primary screen, SKBR3 breast tumor cells, AlphaScreen, ATP viability (AID 461;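 active = Her2 level under about 52% in both replicate screens, with viability over 70% of control, limit read from the data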;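 for Her2 level: lower value means less Her2 protein in the cells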;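 for viability: percent of carrier control wells set as 100% viability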). Particulars: 18-24 h, measured here: SKBR3 viability, ATP luminescence, at 10 µM. In general terms: Alpha assays give light when donor and acceptor beads are brought close together.
In test [2] the target is Receptor tyrosine-protein kinase erbB-2 (Homo sapiens) (UniProt P04626). The test is described as above. Particulars: 18-24 h, at 10 µM, stronger effect = lower value.
Receptor tyrosine-protein kinase erbB-2 (Homo sapiens), sequence (P04626 whole entry, looked up): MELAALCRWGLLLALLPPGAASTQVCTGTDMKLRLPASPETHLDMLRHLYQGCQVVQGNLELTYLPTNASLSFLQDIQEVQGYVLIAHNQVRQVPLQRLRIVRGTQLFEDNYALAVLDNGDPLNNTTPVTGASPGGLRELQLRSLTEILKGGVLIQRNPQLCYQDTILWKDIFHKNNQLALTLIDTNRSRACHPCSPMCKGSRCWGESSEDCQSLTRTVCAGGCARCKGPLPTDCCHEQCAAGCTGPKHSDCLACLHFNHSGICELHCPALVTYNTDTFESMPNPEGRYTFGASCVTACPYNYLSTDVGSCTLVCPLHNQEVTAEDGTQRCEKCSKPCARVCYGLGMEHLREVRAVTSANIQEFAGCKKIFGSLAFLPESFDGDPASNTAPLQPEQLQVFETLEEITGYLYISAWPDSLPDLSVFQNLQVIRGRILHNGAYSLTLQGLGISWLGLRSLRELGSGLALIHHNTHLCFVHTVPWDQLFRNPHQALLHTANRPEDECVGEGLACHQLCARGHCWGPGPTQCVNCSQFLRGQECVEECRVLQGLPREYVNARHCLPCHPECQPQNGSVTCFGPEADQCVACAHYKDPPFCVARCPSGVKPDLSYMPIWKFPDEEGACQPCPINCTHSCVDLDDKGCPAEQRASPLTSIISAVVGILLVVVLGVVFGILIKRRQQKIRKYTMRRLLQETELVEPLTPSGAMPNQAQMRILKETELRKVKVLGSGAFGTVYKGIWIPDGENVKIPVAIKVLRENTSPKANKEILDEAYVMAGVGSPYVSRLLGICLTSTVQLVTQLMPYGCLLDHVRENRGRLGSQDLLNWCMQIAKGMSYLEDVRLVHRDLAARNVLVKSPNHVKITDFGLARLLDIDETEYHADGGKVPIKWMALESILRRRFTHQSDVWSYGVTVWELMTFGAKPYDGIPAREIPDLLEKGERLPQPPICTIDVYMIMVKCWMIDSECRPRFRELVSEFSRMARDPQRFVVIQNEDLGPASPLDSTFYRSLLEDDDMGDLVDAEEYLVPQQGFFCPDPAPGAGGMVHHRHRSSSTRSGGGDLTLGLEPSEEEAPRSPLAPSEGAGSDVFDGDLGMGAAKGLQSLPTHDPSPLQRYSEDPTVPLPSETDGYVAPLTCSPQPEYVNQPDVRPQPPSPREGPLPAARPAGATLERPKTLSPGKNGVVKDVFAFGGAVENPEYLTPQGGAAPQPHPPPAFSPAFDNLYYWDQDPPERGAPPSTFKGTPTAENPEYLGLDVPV
The nature of test [3]: SK-BR-3 cell growth inhibitors, pilot screen, 24 h, human (AID 572).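 Note: compound exposure lasted between 18 and 24 h rather than exactly 24 h; 100% = carrier-treated control wells.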 Particulars: SK-BR-3 viability, CellTiter-Glo luminescence, at 10 µM, stronger effect = lower value.
The nature of test [4]: HUVEC growth inhibition – cell-based, human, primary screen (AID 575;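 active = viability at or below 30% in both replicate assays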;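 note: 100% = median of untreated cell wells with 0.1% DMSO on each plate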). Particulars: HUVEC proliferation, CellTiter-Glo luminescence, 72 h; at 10 µM; stronger effect = lower value. (In general: ATP-based viability assays read luminescence as a measure of living cells.)
Test [5] is described as follows: growth inhibitors of H69AR lung tumor, primary screen, human, duplicate replicates (AID 580;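 active = viability at or under a set limit in both replicates, limit being median viability minus 3 SD, cut at about 48% in these data, passing the limit was not always enough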;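 note: 100% = mean luminescence of untreated wells and 0% = no signal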). Particulars: H69AR lung tumor cells viability, ATP luminescence, 72 h; at 10 µM; stronger effect = lower value.
Test [6] is described as follows: reversal of MRP1-mediated doxorubicin resistance, pilot screen, H69AR cells, doxorubicin co-treatment (AID 601;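 active = viability loss from added drug above about 55%, and viability with drug at most 40%, in both replicates, limit read from the data, passing the limit was not always enough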). Particulars: CellTiter-Glo, 72 h, at 10 µM; for differential viability (reversal): stronger effect = higher value.
Test [7] can be described thus: 384-well plate pilot, post-Golgi transport modulator project, inhibition of yeast transport mutant growth (AID 636; in the data active = inhibition above about 31%). The note with it: absorbance 615 nm, about 18 h, stronger effect = higher value.
Test [8] is described as follows: growth suppression of yeast trafficking mutant, preliminary HTS, modulators of trafficking downstream of Golgi apparatus project, 1536-format plate, OD 615 nm (AID 637; in the data active = inhibition above about 30%). The note with it: yeast transport mutant growth, absorbance 615 nm, 18 h; stronger effect = higher value.
Test [9] can be described thus: OD615 S. cerevisiae growth inhibition, permissive medium, pilot counter-assay, permissive growth control for S. cerevisiae lifespan shortening project (AID 705;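 active = growth inhibition above 25% in both replicates, a cutoff set 3 SD above the mean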). The note with it: OD615, 24 h, at 10 µM, stronger effect = higher value.
Test [10] can be described thus: viability gain of MRP-1-high H69AR cells under doxorubicin, pilot screen, MRP-1 activator project, CellTiter-Glo, duplicate (AID 807;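 active = viability increase at or above a cutoff of the median across tested compounds plus 3 SD, cut at about 8.5% in these data, passing the limit was not always enough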;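 note: compound pretreatment 18-22 h then 72 h combined with doxorubicin; 0% = doxorubicin alone and 100% = vehicle without doxorubicin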). The note with it: H69AR viability with doxorubicin, CellTiter-Glo luminescence; at 10 µM; stronger effect = higher value.
Test [11] in a line: growth suppression of beta-catenin knockout HCT116, pilot screen, human colon tumor cells (AID 823;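 active = cell viability at or below a set limit in both duplicate runs, the limit being the all-compound median minus 4 SD, cut at about 23% in these data, passing the limit was not always enough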;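 note: 0% = wells killed by 20 µM Hyamine and 100% = untreated DMSO cell wells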). The note with it: CellTiter-Glo, 60 h, at 10 µM, stronger effect = lower value.
The nature of test [12]: growth suppression of PTEN-deleted HCT116, pilot screen, cell-based, HCT116 clonal line, CellTiter-Glo (AID 824;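 active = viability at or below 27.92% in each of two runs, the all-compound median minus 4 SD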;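 note: 0% = 20 µM Hyamine control and 100% = vehicle cell control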). Particulars: 60 h, at 10 µM, stronger effect = lower value.
Test [13] is described as follows: inhibitors of the yeast RAM network, pilot screen, dse1pr::URA3 reporter, 5-FOA selection (AID 869;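 active = inhibition over a set limit, the all-compound mean plus 3 SD, in both replicate runs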;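 note: 0% = DMSO wells with no growth and 100% = 10 µM 1-NA-PP1 with full growth; RAM network block rescues cells from 5-FOA so hits raise OD615 growth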). The note with it: S. cerevisiae dse1pr::URA3 5-FOA growth, OD615, 2 d; at 10 µM; stronger effect = higher value; strain carries analog-sensitive mutant Cbk1 kinase.
Test [14] can be described thus: RAM signaling pathway blockade in yeast – S. cerevisiae, Pdr1DBD-CYC8 efflux-inhibited sensitized strain, primary screen (AID 1298;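 active = RAM network inhibition above 8.4% in each of two replicates, 3 SD over the compound average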;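 note: 0% = DMSO untreated cells without growth and 100% = 10 µM 1-NA-PP1 full growth; higher means more yeast growth rescued from 5-FOA killing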). The note with it: S. cerevisiae cbk1-as DSE1-URA3 strain, 5-FOA growth OD615, 2 d; at 50 µM; stronger effect = higher value.
A short description of test [15]: Restrictive medium S. cerevisiae growth inhibition, OD615, pilot screen of yeast lifespan reduction project, restrictive growth control (AID 706;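 active = growth inhibition above a set limit, 3 SD over mean compound inhibition, in both replicates, cut at about 43% in these data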;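 note: modified DeaD lifespan yeast strain shifted to restrictive glucose medium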). Particulars: OD615, 48 h, at 10 µM, stronger effect = higher value.
Where [16] appears, read: H69AR cells + 2 uM doxorubicin, measured here: viability with 2 uM doxorubicin, stronger effect = lower value.
The mark [17] stands for this setting: H69AR cells, compound alone cytotoxicity.

Records with an inconclusive call do not appear. Activity calls are given as the source filed them.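 Rule for the calls, unless noted: active = viability at or below 10% of carrier control in both of two separate runs; inconclusive = viability at or below 10% in only one of the two runs; inactive = the rest.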

The term viability denotes a read-out of living cells in per cent, often relative to untreated cells. For orientation: inhibition means the change of the read-out against control, counted positive when it falls.

For the molecule `CCOc1ccccc1C1CC(c2ccc(Br)cc2)Nc2nc(N)nn21` (stereo unspecified), the viability in test [1] is 91.5%; in test [3], 91.5% (inactive); in test [4], 63.3% (inactive); in test [5], 25.7% (active); in [6] (setting [16]), 71.6%; in test [6] (setting [17]) it was 25.7%. Also, the values for the viability in test [11] and in [12] were 69.3% (inactive) and 73.2% (inactive), respectively. Further, the Her2 level in [2] was 102% (inactive). The differential viability (reversal) in test [6] (H69AR cells + 2 uM doxorubicin) was -45.9% (inactive). In addition, the results for the inhibition in [7], in test [8] and in test [13] were -2.13% (inactive), 0.16% (inactive) and 2.62% (inactive), respectively. Moreover, the growth inhibition in test [9] is 9.24% (inactive). For the same molecule, in test [10], the viability increase was -2.25% (inactive). The RAM network inhibition in [14] is 4.4% (inactive).
Turning to `C/C=C/COC(=O)c1[nH]c2c(c1C)C(=O)CC(c1ccc(N(C)C)cc1)C2` (stereo unspecified), the viability in [1] was 92%; in [3], 92% (inactive); in [4], 62.4% (inactive); in test [6] (setting [16]), 72.1%; in test [6] (setting [17]), 41.9%; in test [11], 60.6% (inactive). Also, in [12], the viability was 66.6% (inactive). In addition, the Her2 level in test [2] was 94% (inactive). Moreover, in test [6] (H69AR cells + 2 uM doxorubicin), the differential viability (reversal) was -30.1% (inactive). Moreover, the inhibition in [7] is 2% (inactive); in [8] it was 49.8% (active); in [13], 1.9% (inactive). Further, the growth inhibition in test [9] was -10.2% (inactive); in test [15] it was -9.05% (inactive). Moreover, in test [10], the viability increase is -2.69% (inactive). The RAM network inhibition in [14] is 4.88% (inactive).
`Cc1ccc2oc(=O)c3cnn(CC(=O)N4CCCCC4C)c3c2c1` (stereo unspecified): the viability was 91.5% in test [1]; 91.5% (inactive) in [3]; 103% (inactive) in [4]; 89.2% (inactive) in [5]; 84.1% (inactive) in [11]; 87.1% (inactive) in test [12]. Moreover, the Her2 level in test [2] is 108% (inactive). The inhibition in test [7] is -0.27% (inactive); in test [8], 2.62% (inactive); in test [13], 3.4% (inactive). In addition, the results for the growth inhibition in test [9] and in [15] were -9.82% (inactive) and -6.86% (inactive), respectively. In [10], the viability increase was -3.34% (inactive). The RAM network inhibition in test [14] is 0.87% (inactive).
On to `COC(=O)c1cn(NC(=O)c2cccnc2)c(=O)c2ccccc12`, for which the viability in [1] was 88%; in test [3] it was 88% (inactive); in [4], 101% (inactive); in test [5], 103% (inactive); in test [6] (setting [16]), 100%; in test [6] (setting [17]), 103%. For the same molecule, the viability in [11] was 101% (inactive); in [12], 99% (inactive). Also, the Her2 level in test [2] was 84% (inactive). Moreover, in test [6] (H69AR cells + 2 uM doxorubicin), the differential viability (reversal) was 2.79% (inactive). For the same molecule, the results for the inhibition in [7], in test [8] and in [13] were -7.26% (inactive), 1.11% (inactive) and 0.92% (inactive), respectively. Also, the growth inhibition in test [9] was -2.23% (inactive); in [15], 0.94% (inactive). For the same molecule, in test [14], the RAM network inhibition was 5.05% (inactive).
In the case of `Cc1ccc(C)c(N2CCN(C(=O)c3cc4ccccn4n3)CC2)c1`, the viability in test [1] was 91%; in [3], 91% (inactive); in test [4], 90.1% (inactive); in test [5] it was 99.8% (inactive); in test [11], 91.7% (inactive); in test [12] it was 92.5% (inactive). Besides, the Her2 level in [2] is 85% (inactive). For the same molecule, the inhibition in test [7] was -4.74% (inactive); in test [8], 8.33% (inactive); in [13], 0.805% (inactive). In addition, the growth inhibition in test [9] is -8.86% (inactive); in test [15] it was 0.2% (inactive). Besides, the viability increase in test [10] is -2.11% (inactive). Moreover, the RAM network inhibition in [14] is 10.8% (inactive).
`CCn1c2ccccc2c2cc(Nc3cc(C)nc4ncnn34)ccc21`: the viability in test [1] is 93%; in [3], 93% (inactive); in [4] it was 18.1% (active); in [5], 29.4% (active); in [6] (setting [16]), 57.4%; in test [6] (setting [17]), 29.4%. Also, the viability in test [12] was 12.2% (active). For the same molecule, the Her2 level in test [2] is 49% (active). Moreover, the differential viability (reversal) in [6] (H69AR cells + 2 uM doxorubicin) was -28% (inactive). Further, the inhibition in [7] was -1.6% (inactive); in test [8], 0% (inactive); in [13], -0.255% (inactive). The growth inhibition in [15] is 72.4% (active). Also, the viability increase in [10] is -7.76% (inactive). The RAM network inhibition in test [14] was -1.23% (inactive).
